Among all 340,000 compounds or so, about 3,300 (0.97%) were called active.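 Rule for the calls: active = inhibition above the mean over all tested compounds plus 3 SD (cut at about 30% in these data); inactive = the rest.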 This excerpt belongs to a sample that is enriched for actives.

For the assay, the target named is Platelet-activating factor acetylhydrolase 2, cytoplasmic (Homo sapiens) (UniProt Q99487). In words: PAFAH2 enzyme inhibitors, primary screen, biochemical, fluorescence polarization, human (AID 492956).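 Note: inhibitors block probe labeling of enzyme so polarization drops; 0% = enzyme with DMSO and 100% = wells lacking PAFAH2 protein.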 To be noted: recombinant PAFAH2, FP-rhodamine activity probe, at 3.39 µM, hits give high values.
Turning to `Cc1cc(NC(=O)COc2ccc([N+](=O)[O-])cc2)no1`, the inhibition was -0.25% (inactive).

For the molecule `CCOc1ccc(/C=C/C(=O)N(CC)CC(=O)NCc2cccs2)cc1OC`, the inhibition is 5.35% (inactive).

Take `O=C(CCC(=O)c1cccs1)NC1CCCCCC1`: the inhibition is 8.2% (inactive).

With `CCCc1cc(=O)[nH]c(SCc2ccc(C#N)cc2)n1`, the inhibition was -7.81% (inactive).

Regarding `O/N=C(\C[n+]1ccccc1)c1ccc(Br)cc1`, the inhibition is -4.24% (inactive).

`Cc1ccc2c(c1)C1CN(C)CCC1N2C(=O)c1ccccc1NS(=O)(=O)c1ccc(F)cc1C` (stereo not given): the inhibition was 41.1% (active).

Regarding `CCN1CCN(c2ccc(S(=O)(=O)N3CCCCC3)cc2NC(=O)Cc2c(Cl)cccc2Cl)CC1`, the inhibition is 12.9% (inactive).

On to `c1ccc(CSc2nnc(-c3ccco3)c(-c3ccco3)n2)cc1`, for which the inhibition is 57% (active).

For `CC(CO)(CO)NC(=O)c1ccc(=O)[nH]n1`, the inhibition was -12.6% (inactive).

For the molecule `O=C(COC(=O)c1ccc2ncsc2c1)Nc1ccc(Cl)cc1`, the inhibition is 81.4% (active).

In the case of `CCOc1ccccc1OCC(=O)Nc1ccccc1C(=O)NC1CC1`, the inhibition is 2.58% (inactive).

Consider `CC(=O)Nc1ccc(NC(=O)C(C)OC(=O)c2ccccc2C(=O)c2ccc(Cl)c([N+](=O)[O-])c2)cc1` (stereo not given), for which the inhibition is -5.1% (inactive).

Regarding `COc1cccc2oc(CCc3ccccc3)cc(=O)c12`, the inhibition is 6.23% (inactive).

Consider `C/C(=N\NC(=O)CNc1cccc2ccccc12)c1ccc(Br)s1`, for which the inhibition was 9.68% (inactive).

For the molecule `CC(C)NC(=O)NC(=O)COC(=O)c1ccc(NC(=O)CC#N)cc1`, the inhibition was 14.3% (inactive).

Consider `CCOC(=O)C1=C(N)N(c2ccc(C)cc2)C2=C(C(=O)CCC2)C1c1cccs1` (stereo not given), for which the inhibition was 11% (inactive).

On to `COc1ccc(C2=NN(c3nc4ccccc4s3)C(=O)C2)cc1`, for which the inhibition was 48.2% (active).

Take `O=CN1CCN(C(=O)c2ccc(Br)o2)CC1`: the inhibition was 0.55% (inactive).

Consider `COCCNC(=O)CN(Cc1ccco1)C(=O)CCC(=O)Nc1nccs1`, for which the inhibition is -1% (inactive).

Take `COc1cc(/C=C/C(=O)OCC(=O)c2ccccc2)cc(OC)c1OC`: the inhibition is 18% (inactive).

Regarding `O=C(N/N=C/c1cc([N+](=O)[O-])ccc1O)/C(=C\c1cccs1)NC(=O)c1ccccc1`, the inhibition was -3.54% (inactive).

As to `O=C(O)CC(c1ccccc1F)N1Cc2ccccc2C1=O` (stereo not given), the inhibition is 3.09% (inactive).

`COc1ccccc1CNC(=O)COC(=O)c1sc(C)nc1C`: the inhibition was 36.3% (active).

Regarding `Cc1ccsc1C(=O)OCC(=O)Nc1cccc(F)c1`, the inhibition is 90.7% (active).

For the molecule `Cc1cc(C(=O)NNC(=O)c2ccccc2O)c(C)o1`, the inhibition is 31.3% (active).

Regarding `CCOc1c(OC)cccc1C(=O)NCC1(c2ccccc2)CCCC1`, the inhibition is -1.33% (inactive).

For `COc1cc2c(C(=O)N3CCN(C)CC3)c(CSc3ccccc3)n(C)c2cc1Br`, the inhibition is -5.01% (inactive).

For `CCC(=O)Nc1ccc(C(=O)NNC(=O)c2ccc(Cl)cc2)cc1`, the inhibition was -2.08% (inactive).

In the case of `CCc1cc(=O)oc2c(C)c(OCC(=O)N3CC[C@@]4(O)CCCC[C@H]4C3)ccc12`, the inhibition is -2.6% (inactive).

With `COc1ccccc1CNC(=O)COC(=O)c1cccs1`, the inhibition is 60.2% (active).

Turning to `CN1CCC(OC(=O)COc2ccc(Cl)cc2Cl)CC1`, the inhibition is -2.95% (inactive).

Turning to `CCc1cccc(C)c1NC(=O)COC(=O)Cc1ccsc1`, the inhibition was 7.53% (inactive).

Regarding `CCCCN(C)c1ccc([N+](=O)[O-])cc1`, the inhibition was -0.55% (inactive).

Turning to `O=C1c2ccccc2NC(c2ccc(-c3cccc(Cl)c3)o2)N1O` (stereo not given), the inhibition is -3.11% (inactive).

Take `N/C(Cc1ccc([N+](=O)[O-])cc1)=N\OC(=O)C1CCCCC1`: the inhibition was 18.1% (inactive).

`CC(C)CNC(=O)COC(=O)/C=C/c1ccccc1[N+](=O)[O-]`: the inhibition was 72.8% (active).

Turning to `O=C(COC(=O)c1ccccc1)c1ccc2c(c1)OCCO2`, the inhibition was 2.41% (inactive).

For the molecule `CC(C)Nc1nnc(SC(C)C(=O)N(C)C2CCCCC2)s1` (stereo not given), the inhibition is 9.89% (inactive).

As for `COCc1c(C(=O)OCc2c(C)noc2C)oc2ccccc12`, the inhibition was -5.34% (inactive).

For `CC(CCc1ccccc1)NC(=O)COC(=O)c1ccc(F)cc1` (stereo not given), the inhibition was 28% (inactive).

As to `CCOC(=O)NC(=O)/C(C#N)=C\c1ccccc1`, the inhibition was -7.65% (inactive).

Turning to `COc1ccc(N(C(=O)c2cccnc2)S(=O)(=O)c2ccc(OC)c(OC)c2)cc1`, the inhibition was -3.27% (inactive).

As for `Cc1cccc(/C(N)=N/OC(=O)c2ccccc2Cl)c1`, the inhibition was -5.1% (inactive).

In the case of `COc1cc(/C=C/C(=O)OCC(=O)NC(=O)NCc2ccccc2)ccc1OCC#N`, the inhibition was -1.43% (inactive).

With `C=CCOc1ccc(C(=O)Nc2ccccc2C(=O)N2CCCC2)cc1`, the inhibition was 7.79% (inactive).

`Cc1cc(OCCCC(=O)Nc2cc(S(=O)(=O)N3CCOCC3)ccc2N2CCOCC2)ccc1Cl`: the inhibition is 8.81% (inactive).

Take `CCOc1ncccc1C(=O)OCC(=O)Nc1cccc(S(=O)(=O)N2CCCCCC2)c1`: the inhibition is 60% (active).

`CCOc1ncccc1C(=O)N(C)CC(=O)Nc1ccc(F)cc1`: the inhibition was -4.72% (inactive).

As to `COc1cc(NC(=O)COC(=O)c2cc(S(=O)(=O)N3CCOCC3)ccc2F)cc(OC)c1`, the inhibition is -0.21% (inactive).

As to `C=CCNC(=O)/C=C/c1ccc(C(C)C)cc1`, the inhibition is 10% (inactive).

On to `O=C(COC(=O)c1ccco1)Nc1ccc(Cl)cn1`, for which the inhibition is 45.5% (active).

For `O=C(Nc1cccc(S(=O)(=O)NC2=NCCC2)c1)c1ccc(F)cc1F`, the inhibition is -3.56% (inactive).

`O=C(OCCN1C(=O)c2ccccc2C1=O)[C@@H]1CC(O)CN1S(=O)(=O)c1ccccc1[N+](=O)[O-]` (stereo not given in full): the inhibition is 3.85% (inactive).

As for `CCN(CC)CCCNC(=O)c1ccc2c(=O)n(Cc3ccc4c(c3)OCO4)c(=S)[nH]c2c1`, the inhibition was 4.33% (inactive).

Regarding `Cc1cnc(NC(=O)c2ccccn2)s1`, the inhibition is 13.5% (inactive).

`CCOC(=O)C1CCCN(C(=O)c2ccc(C)c(S(=O)(=O)N3CCCCC3)c2)C1` (stereo not given): the inhibition was 3.86% (inactive).

In the case of `Cc1noc(/C=C/c2ccco2)c1S(=O)(=O)N1CCC(C(=O)N2CCc3ccccc32)CC1`, the inhibition is -7.75% (inactive).

Consider `COc1ccc(-c2nc3c(s2)CCc2onc(-c4ccc(Br)cc4)c2-3)cc1`, for which the inhibition is -1.79% (inactive).

Turning to `COc1ccc(CN2CC[C@H]3C=CC[C@@H](C(=O)N4CCOCC4)[C@H]3C2=O)cc1OC`, the inhibition is -0.91% (inactive).

On to `O=C(CSC1=Nc2ccccc2C2=NC(c3ccccc3)C(=O)N12)NCC1CCCO1` (stereo not given), for which the inhibition was 7.84% (inactive).

The values above are taken from PubChem BioAssay AID492956 (The Scripps Research Institute Molecular Screening Center, 2010).
